This is part of a sample that, as a whole, favours compounds with a hit. Of some 83,000 tested, about 20% had one in any assay.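 In brief: 96-well plates, 48 h treatment, single concentration, percent growth endpoint.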 A number with no mark means an inactive call. The source made the active and inactive calls. Rule for the calls: active = growth percent below 10; inactive = the rest.
Columns and labels:
Assay in all cases: NCI-60 one-dose screen, 48 h (100 = growth as untreated, 0 = no growth, -100 = all killed)
Settings in all cases: 10 µM unless noted
[1] = system: DU-145 prostate
[2] = system: K-562 leukemia
[3] = system: MALME-3M melanoma
[4] = system: MDA-MB-231 breast
[5] = system: RXF 393 renal
[6] = system: SF-268 CNS
[7] = system: SF-295 CNS
[8] = system: SF-539 CNS
[9] = system: UACC-257 melanoma
[10] = system: M14 melanoma
[11] = system: HCT-15 colon
[12] = system: HT29 colon
[13] = system: SNB-75 CNS
[14] = system: SNB-19 CNS
[15] = system: U251 CNS
[16] = system: PC-3 prostate
[17] = system: SK-MEL-5 melanoma
[18] = system: UACC-62 melanoma
[19] = system: LOX IMVI melanoma

| Compound | growth [1] | growth [2] | growth [3] | growth [4] | growth [5] | growth [6] | growth [7] | growth [8] | growth [9] | growth [10] | growth [11] | growth [12] | growth [13] | growth [14] | growth [15] | growth [16] | growth [17] | growth [18] | growth [19] |
| --- | --- | --- | --- | --- | --- | --- | --- | --- | --- | --- | --- | --- | --- | --- | --- | --- | --- | --- | --- |
| CCN1CCN(Cc2ccc(NC(=O)c3nc4ccc5[nH]ncc5c4c4c3CCCC4)cc2C(F)(F)F)CC1 | -57.8% (active) | -44.5% (active) | -79.3% (active) | -72.1% (active) | -87.4% (active) | 27.4% | -54.2% (active) | -93.7% (active) | -63.9% (active) | -75.4% (active) | -47.8% (active) | -74.3% (active) | 80.8% | 13.9% | -85.7% (active) | 19.8% | -75.3% (active) | -68.7% (active) | -94.6% (active) |
| COc1cc(CN2CCO[C@H](COc3cccc(F)c3)C2)ccc1Cl | 41.5% | 21.1% | 63.8% | 33.2% | 79.3% | 48.2% | 28% | 59.5% | 19.2% | 39.1% | 26.3% | 42.6% | 45% | 29.8% | 27.5% | 27.8% | 37.7% | 44.7% | 50.7% |
| O=C(OCc1ccc2c(Br)cc(Br)c(O)c2n1)c1cc2ccccc2[nH]1 | -91.6% (active) | 1.14% (active) | -85.5% (active) | -81.9% (active) | -91.4% (active) | -51.5% (active) | 68.5% | -96.3% (active) | -64.6% (active) | -64.7% (active) | -66.7% (active) | -82.5% (active) | -46.3% (active) | 45.6% | 22.7% | -55.6% (active) | -47.5% (active) | -83% (active) | -93.4% (active) |
| Cc1ccc(NC(=O)Cn2nncc2CN2C(=O)CSC2=O)cc1C | 106% | 106% | 99% | 111% | 103% | 98.5% | 103% | 101% | 102% | 105% | 94.5% | 105% | 93.3% | 97.9% | 103% | 99.3% | 98.7% | 102% | 93.6% |
| O=C(OCc1ccc2c(Cl)cc(Cl)c(O)c2n1)c1cc2ccccc2[nH]1 | -94.5% (active) | -5.38% (active) | -77.7% (active) | -78.3% (active) | -94.9% (active) | -80.4% (active) | 64.3% | -91.1% (active) | -72.4% (active) | -69.7% (active) | -50.2% (active) | -81.1% (active) | -94.8% (active) | 34.8% | -92.6% (active) | -79.8% (active) | -97.6% (active) | -70.7% (active) | -91.2% (active) |
| CN1CCN(Cc2ccc(NC(=O)c3cncc(C#Cc4ccc(N)nc4)c3)cc2C(F)(F)F)CC1 | 21.4% | 1.27% (active) | -70.3% (active) | -46.3% (active) | -6.03% (active) | 15.8% | 11.5% | -39.8% (active) | 11.8% | -37% (active) | 7.71% (active) | 3.36% (active) | 4.55% (active) | 37.2% | 14.9% | 15.6% | -5.69% (active) | -5.85% (active) | -25.8% (active) |
| CCN(CC)CCCC(C)Nc1cnc(C(=O)Nc2ccc(Cl)c3cccnc23)cn1 (centres undefined) | 53.1% | -45.8% (active) | -71.8% (active) | -29.7% (active) | 18.7% | 35.8% | 63% | -73.6% (active) | -33% (active) | -73.1% (active) | 3.73% (active) | -49.4% (active) | 41.7% | 49.6% | -35.3% (active) | 39.4% | -3.7% (active) | -52.4% (active) | -83.9% (active) |
| CCN(C)CCCOc1ccc(/C(=C(\C)Cc2cccc(OC)c2)c2ccc(OC(C)=O)cc2)cc1 | 104% | 101% | 97.3% | 104% | 106% | 94.1% | 99.1% | 101% | 109% | 101% | 101% | 102% | 81.7% | 102% | 97.1% | 98.1% | 99.1% | 98.4% | 97.2% |
| COc1ccc(-c2cn(-c3cccc(C(=O)/C=C/c4ccc(O)c(OC)c4)c3)c(=O)[nH]2)cc1 | 6.8% (active) | 25.7% | 72.5% | 38.9% | -60.9% (active) | 19.1% | 15.2% | 10.5% | 40.3% | 51% | 8.88% (active) | -21.6% (active) | 1.36% (active) | 67.4% | 4.66% (active) | 20.2% | 22.7% | 40.8% | -13.9% (active) |
| COC(=O)CNS(=O)(=O)c1ccc2c(c1)Cc1cc(S(=O)(=O)NCC(=O)OC)ccc1-2 | 113% | 100% | 100% | 105% | 108% | 102% | 100% | 97.2% | 97.6% | 103% | 102% | 112% | 91.6% | 100% | 100% | 92.9% | 98.2% | 93.3% | 97% |
| COc1ccc(NC(=O)c2ccc(C(F)(F)F)nc2Nc2ccc(Cl)cc2C)cc1Cl | 9.29% (active) | 16.4% | 34.8% | 7.34% (active) | 42.5% | 38.2% | 3.72% (active) | 50.3% | 22% | 34.2% | 22.4% | 26.6% | 35% | 30% | 20.3% | 10.2% | 28.2% | 15.3% | 13.4% |
| CN1CCN(Cc2ccc(NC(=O)c3cncc(C#Cc4cnc5cccnn45)c3)cc2C(F)(F)F)CC1 | 3.43% (active) | 2.91% (active) | -46.5% (active) | -14.4% (active) | -56.3% (active) | -27.9% (active) | 28.6% | -47.9% (active) | 3.46% (active) | -33.5% (active) | 5.63% (active) | 1.67% (active) | -68.8% (active) | 9.4% (active) | 5.83% (active) | 5.62% (active) | 1.22% (active) | 10% | -16.2% (active) |
| N#Cc1nc(-c2ccc(Cl)cc2)cc(-c2ccc(Nc3nc(N4CCCCC4)nc(N4CCCCC4)n3)cc2)c1N | 105% | 105% | 107% | 114% | 115% | 101% | 101% | 103% | 105% | 104% | 108% | 113% | 81.5% | 104% | 102% | 91.6% | 97.6% | 106% | 95.8% |
| Clc1cn2cc(-c3ccc(Cl)c(Cl)c3Cl)nc2s1 | 117% | 92.6% | 101% | 98.5% | 99.8% | 103% | -71.5% (active) | 105% | 112% | 95.3% | 93.9% | 112% | 91.4% | 99.8% | 102% | 99.9% | 100% | 96.3% | 99.3% |
| C[C@]12CCc3nc(Nc4ccc(O)cc4)sc3C1=CC[C@@H]1[C@@H]2CC[C@]2(C)/C(=N/NC(N)=S)CC[C@@H]12 | -62.4% (active) | -2.83% (active) | -60.5% (active) | -40.4% (active) | -67.6% (active) | -17% (active) | -8.62% (active) | 5.79% (active) | -9.35% (active) | -23.8% (active) | -48% (active) | -47.6% (active) | -2.86% (active) | -13.1% (active) | -70.3% (active) | -33.7% (active) | -61.2% (active) | -74.8% (active) | -52.5% (active) |
| CC[C@H](Nc1nc(C)nc(N)c1C#N)c1nc2cccc(NCc3ccc(C(=O)NO)cc3)c2c(=O)n1-c1ccccc1 | 11.2% | 2.24% (active) | 2.94% (active) | 14.7% | -27.2% (active) | 12.3% | 21.5% | 14.6% | -3.98% (active) | 8.71% (active) | 21% | 14.8% | 7.85% (active) | 17.6% | 1.03% (active) | 8.89% (active) | -20.4% (active) | 4.19% (active) | -59.6% (active) |

Reference: PubChem BioAssay (NCI)
